Measurements: publication PMC7862700, “An all-to-all approach to the identification of sequence-specific readers for epigenetic DNA modifications on cytosine”

Experiments:
Assay in all cases: DAPPL (digital affinity profiling via proximity ligation, sequencing); 10 mM Tris-HCl pH 7.5, 50 mM NaCl, 1 mM DTT, 4% glycerol, room temperature, 30 min; GST-TFs on glutathione beads, 16-mer random dsDNA library, 0.1% formaldehyde crosslink after washing; high values mean tight binding
Conditions in all cases: protein: recombinant; tags: N-terminal GST; dsDNA, one strand shown
ETV2 = target: T1, ETV2 (Homo sapiens, UniProt O00321 1-342)
T1 sequence: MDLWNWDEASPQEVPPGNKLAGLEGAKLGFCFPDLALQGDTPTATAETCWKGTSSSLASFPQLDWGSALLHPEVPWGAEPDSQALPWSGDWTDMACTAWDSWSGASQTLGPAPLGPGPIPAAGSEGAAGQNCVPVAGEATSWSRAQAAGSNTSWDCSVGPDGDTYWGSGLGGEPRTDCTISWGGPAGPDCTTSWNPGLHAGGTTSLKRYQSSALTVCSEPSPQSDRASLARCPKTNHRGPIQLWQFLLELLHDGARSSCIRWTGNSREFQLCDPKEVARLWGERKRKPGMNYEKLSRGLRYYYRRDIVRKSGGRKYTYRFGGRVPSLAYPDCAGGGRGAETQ
Summary of the method: (§1)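 Sequencing on an Illumina NextSeq500 followed washing, crosslinking with 0.1% formaldehyde, proximity ligation (BsaI/T4 ligase, 1 h, 37 °C) and PCR amplification of pools that had been incubated for 30 min at room temperature with 200 nmole of a random double-stranded 16-mer DNA library in Tris/NaCl/DTT/glycerol buffer. Each pool held DNA-barcoded human transcription factors, expressed in yeast as GST fusions and captured on glutathione beads, plus a tag-only sample. Binding signal is a hexamer's read frequency for a factor divided by its frequency in the tag-only sample.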

ELF3 = target: T2, ELF3 (Homo sapiens, UniProt P78545 1-371)
T2 sequence: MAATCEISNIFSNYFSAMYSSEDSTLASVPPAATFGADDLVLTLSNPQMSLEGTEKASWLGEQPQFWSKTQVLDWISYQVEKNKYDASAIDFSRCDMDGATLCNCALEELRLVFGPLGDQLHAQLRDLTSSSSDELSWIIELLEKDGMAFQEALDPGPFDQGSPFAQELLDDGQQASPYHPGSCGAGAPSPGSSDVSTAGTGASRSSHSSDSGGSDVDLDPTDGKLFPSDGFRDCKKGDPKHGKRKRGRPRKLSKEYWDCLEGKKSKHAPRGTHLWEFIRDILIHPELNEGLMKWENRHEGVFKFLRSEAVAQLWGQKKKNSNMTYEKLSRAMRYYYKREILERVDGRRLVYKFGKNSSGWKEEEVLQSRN
Summary of the method: as §1

ETV1 = ETV1 (Homo sapiens, UniProt P50549 1-477)
Summary of the method: as §1

ERF = target: T3, ERF (Homo sapiens, UniProt P50548 1-548)
T3 sequence: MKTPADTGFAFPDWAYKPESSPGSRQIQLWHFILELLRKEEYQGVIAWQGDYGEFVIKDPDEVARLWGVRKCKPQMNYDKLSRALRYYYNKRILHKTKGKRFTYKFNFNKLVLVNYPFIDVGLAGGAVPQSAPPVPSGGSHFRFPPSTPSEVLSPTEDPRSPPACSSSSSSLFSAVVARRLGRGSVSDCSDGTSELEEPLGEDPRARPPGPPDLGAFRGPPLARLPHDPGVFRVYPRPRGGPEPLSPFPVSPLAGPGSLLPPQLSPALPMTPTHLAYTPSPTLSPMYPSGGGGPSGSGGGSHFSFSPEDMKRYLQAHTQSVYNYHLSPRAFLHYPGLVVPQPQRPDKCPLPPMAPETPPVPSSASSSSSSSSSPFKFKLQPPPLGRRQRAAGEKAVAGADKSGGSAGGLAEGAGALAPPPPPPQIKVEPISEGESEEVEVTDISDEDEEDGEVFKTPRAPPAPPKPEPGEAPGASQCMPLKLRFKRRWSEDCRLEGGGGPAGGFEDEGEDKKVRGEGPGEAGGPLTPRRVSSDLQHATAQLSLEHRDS
Summary of the method: as §1

ETV3L = target: T4, ETV3L (Homo sapiens, UniProt Q6ZN32 1-361)
T4 sequence: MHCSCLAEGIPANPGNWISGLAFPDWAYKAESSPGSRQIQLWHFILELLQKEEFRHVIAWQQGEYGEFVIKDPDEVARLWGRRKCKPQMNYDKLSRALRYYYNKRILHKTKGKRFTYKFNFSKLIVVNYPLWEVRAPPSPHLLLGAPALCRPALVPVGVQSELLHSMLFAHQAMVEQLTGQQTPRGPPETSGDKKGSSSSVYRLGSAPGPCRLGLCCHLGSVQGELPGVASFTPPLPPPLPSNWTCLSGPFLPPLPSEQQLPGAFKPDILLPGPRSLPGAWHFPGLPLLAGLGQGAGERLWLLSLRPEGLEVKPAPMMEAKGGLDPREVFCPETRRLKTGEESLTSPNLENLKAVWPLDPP
Summary of the method: as §1

ETS2 = target: T5, ETS2 (Homo sapiens, UniProt P15036 1-469)
T5 sequence: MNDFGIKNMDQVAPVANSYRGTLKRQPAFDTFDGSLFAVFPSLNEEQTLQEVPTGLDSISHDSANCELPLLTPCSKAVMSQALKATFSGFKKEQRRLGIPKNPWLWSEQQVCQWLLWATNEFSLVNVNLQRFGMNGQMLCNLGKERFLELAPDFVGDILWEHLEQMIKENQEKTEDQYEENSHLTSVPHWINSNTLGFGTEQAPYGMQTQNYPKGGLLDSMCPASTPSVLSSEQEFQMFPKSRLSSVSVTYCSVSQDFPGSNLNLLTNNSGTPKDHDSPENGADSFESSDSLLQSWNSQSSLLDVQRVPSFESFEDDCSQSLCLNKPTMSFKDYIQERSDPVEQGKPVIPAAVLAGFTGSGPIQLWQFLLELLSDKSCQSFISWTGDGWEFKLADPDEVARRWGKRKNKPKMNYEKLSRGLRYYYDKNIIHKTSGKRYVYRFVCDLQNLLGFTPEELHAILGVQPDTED
Summary of the method: as §1

SPDEF = target: T6, SPDEF (Homo sapiens, UniProt O95238 1-335)
T6 sequence: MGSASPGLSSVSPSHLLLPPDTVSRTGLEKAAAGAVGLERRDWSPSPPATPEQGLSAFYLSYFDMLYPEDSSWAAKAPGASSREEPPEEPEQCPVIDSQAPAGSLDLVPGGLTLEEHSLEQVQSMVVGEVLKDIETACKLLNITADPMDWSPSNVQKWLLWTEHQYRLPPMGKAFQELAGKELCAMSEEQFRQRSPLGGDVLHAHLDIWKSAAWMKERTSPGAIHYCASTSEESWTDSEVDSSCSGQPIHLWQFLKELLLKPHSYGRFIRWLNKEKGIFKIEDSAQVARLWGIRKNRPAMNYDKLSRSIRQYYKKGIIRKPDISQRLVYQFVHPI
Summary of the method: as §1

ETV7 = target: T7, ETV7 (Homo sapiens, UniProt Q9Y603 1-341)
T7 sequence: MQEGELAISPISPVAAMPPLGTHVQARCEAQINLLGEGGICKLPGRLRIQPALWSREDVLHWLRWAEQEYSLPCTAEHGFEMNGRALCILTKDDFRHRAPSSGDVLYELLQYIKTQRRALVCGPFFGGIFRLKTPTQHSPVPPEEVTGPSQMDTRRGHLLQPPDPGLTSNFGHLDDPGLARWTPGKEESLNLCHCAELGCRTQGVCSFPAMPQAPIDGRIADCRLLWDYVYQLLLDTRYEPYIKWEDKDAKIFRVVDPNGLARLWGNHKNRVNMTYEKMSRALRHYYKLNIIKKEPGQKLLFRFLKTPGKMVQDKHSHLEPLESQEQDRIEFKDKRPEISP
Summary of the method: as §1

ETV3 = target: T8, ETV3 (Homo sapiens, UniProt P41162-2 1-143)
T8 sequence: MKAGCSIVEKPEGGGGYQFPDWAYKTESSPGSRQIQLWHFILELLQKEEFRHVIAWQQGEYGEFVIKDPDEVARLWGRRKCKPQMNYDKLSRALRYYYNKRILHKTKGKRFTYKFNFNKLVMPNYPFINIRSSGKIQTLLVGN
Summary of the method: as §1

ETV6 = ETV6 (Homo sapiens, UniProt P41212 1-452)
Summary of the method: as §1

Chain of ETV6 (P41212 whole entry): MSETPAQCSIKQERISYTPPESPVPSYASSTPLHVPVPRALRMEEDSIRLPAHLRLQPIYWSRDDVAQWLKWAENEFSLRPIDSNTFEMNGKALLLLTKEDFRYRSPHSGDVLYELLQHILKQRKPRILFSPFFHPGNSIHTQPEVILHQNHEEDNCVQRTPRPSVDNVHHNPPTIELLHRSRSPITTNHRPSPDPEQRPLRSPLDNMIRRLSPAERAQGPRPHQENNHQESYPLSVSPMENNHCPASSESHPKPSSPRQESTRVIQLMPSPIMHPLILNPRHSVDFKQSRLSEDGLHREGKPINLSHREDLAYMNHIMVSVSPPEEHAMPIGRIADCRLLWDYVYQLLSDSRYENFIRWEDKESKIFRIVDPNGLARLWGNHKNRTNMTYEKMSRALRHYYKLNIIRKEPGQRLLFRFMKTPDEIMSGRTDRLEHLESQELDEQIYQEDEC
Chain of ETV1 (P50549 whole entry): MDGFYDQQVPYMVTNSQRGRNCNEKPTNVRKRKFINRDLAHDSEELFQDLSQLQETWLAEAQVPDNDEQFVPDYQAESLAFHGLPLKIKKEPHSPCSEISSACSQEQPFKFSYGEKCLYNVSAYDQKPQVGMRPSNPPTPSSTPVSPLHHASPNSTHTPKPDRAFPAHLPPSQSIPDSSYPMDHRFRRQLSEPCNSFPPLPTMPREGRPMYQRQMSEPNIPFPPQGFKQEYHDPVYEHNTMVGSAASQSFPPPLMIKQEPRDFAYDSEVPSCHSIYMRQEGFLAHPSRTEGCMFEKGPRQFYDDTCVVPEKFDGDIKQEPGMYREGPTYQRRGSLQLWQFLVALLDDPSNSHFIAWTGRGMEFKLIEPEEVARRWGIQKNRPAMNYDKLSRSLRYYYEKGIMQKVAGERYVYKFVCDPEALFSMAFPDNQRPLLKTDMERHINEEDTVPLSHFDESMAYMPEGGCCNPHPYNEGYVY

In the case of CATGAC, the binding signal (ETV2) is reported as 1.3 fold enrichment (6-mer frequency, TF over GST control), the binding signal (ELF3) is reported as 1.15 fold enrichment (6-mer frequency, TF over GST control) and the binding signal (ETV1) is reported as 1.13 fold enrichment (6-mer frequency, TF over GST control). The binding signal (ERF) was 1.18 fold enrichment (6-mer frequency, TF over GST control), the binding signal (ETV3L) was 1.13 fold enrichment (6-mer frequency, TF over GST control) and the binding signal (ETS2) was 1.2 fold enrichment (6-mer frequency, TF over GST control). For the same sequence, the binding signal (SPDEF) was 1.2 fold enrichment (6-mer frequency, TF over GST control), the binding signal (ETV7) was 1.11 fold enrichment (6-mer frequency, TF over GST control) and the binding signal (ETV3) was 1.13 fold enrichment (6-mer frequency, TF over GST control). The binding signal (ETV6) was 1.18 fold enrichment (6-mer frequency, TF over GST control).
